This note sets out measurements from paper PMC5540273 (PLoS ONE, 2017).

Structures are written as SMILES.
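Further: KINOMEscan kinase panel screen.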

This assay relates to CDK4-cyclinD3. Particulars: concentration: 1 μM, replicates: in singlicate; n = 1.
In the case of `O=C(Nc1n[nH]c2nc(-c3ccccc3O)ccc12)C1CC1` [SB-711880], the “%Inh” value worked out at 17%.

Regarding `N#CC1(c2cccc(C(=O)Nc3cccc(Oc4ccc5nc(NC(=O)C6CC6)sc5n4)c3)c2)CC1`, the “%Inh” value is recorded as 1%.

With `Cl.Cl.NCC(NC(=O)c1cc(-c2cccnc2)c(-c2ccnc3[nH]ccc23)s1)c1ccccc1` (stereo not drawn) [GSK1323434], the “%Inh” value is 0%.

Take `COc1cccc(C2=C(Nc3cccc(O)c3)C(=O)NC2=O)c1` [SB-390771]: the “%Inh” value is on record as 0%.

With `Fc1cc(Cl)ccc1Nc1ccnc2cc(-c3ccc(CN4CCSCC4)o3)ccc12` [GW560106], the “%Inh” value was 0%.

Take `O=C(O)C(F)(F)F.O=c1[nH]ccc2nc(N[C@@H]3CCNC3)nc(Nc3ccc4c(c3)S(=O)(=O)CC4)c12` [GSK2181306]: the “%Inh” value worked out at 69%.

With `Cc1ccccc1CC(=O)N1CCc2cc(-c3cn(C)c4ncnc(N)c34)ccc21` [GSK2603346], the “%Inh” value was 0%.

For `O=C(Nc1n[nH]c2nc(-c3ccccc3)ccc12)C1CC1` [SB-708999], the “%Inh” value amounted to 0%.

Take `CN(c1ccc(NC(=O)Nc2cccc(Cl)c2)cc1)c1ccnc(N)n1.Cl` [GW830707]: the “%Inh” value was found to be 0%.

For the compound `CN(C)CCOc1ccc(-c2cc(-c3ccc(Cl)c(O)c3)c(-c3ccncc3)[nH]2)cc1.Cl.Cl` [SB-684387], the “%Inh” value is 15%.

On to `Cc1ccc(Nc2ccnc(Nc3ccc(C)c(F)c3)n2)cc1O.Cl` [GW582868], for which the “%Inh” value amounted to 5%.

`CN(c1ccc(NC(=O)N2CCN(CCCN3CCOCC3)CC2)cc1)c1ccnc(Nc2ccc(CS(C)(=O)=O)cc2)n1.Cl` [GW830899]: the “%Inh” value is recorded as 0%.

On to `Nc1ncnc2scc(-c3ccc(NC(=O)Cc4cc(F)ccc4F)cc3)c12.O=C(O)C(F)(F)F` [SB-731254-M], for which the “%Inh” value is 11%.

Regarding `CC(C)c1nc(-c2cccc(NS(=O)(=O)c3c(F)cccc3F)c2)c(-c2ccnc(Nc3ccc(N4CCOCC4)nc3)n2)s1.Cl` [GSK1723980], the “%Inh” value amounted to 56%.

In the case of `Cl.N#CCc1ccc(Nc2nccc(Nc3ccc(Oc4ccccc4)cc3)n2)cc1` [GW639905], the “%Inh” value came out at 3%.

`CNc1nccc(-c2ccc3c(N)n[nH]c3c2)n1` [GSK2206003]: the “%Inh” value was 0%.

Turning to `COC(=O)Nc1nc2ccc(Oc3ccc(NC(=O)Nc4cc(C(F)(F)F)ccc4F)cc3)cc2[nH]1.Cl` [GW654607], the “%Inh” value came out at 0%.

For the compound `O=C(O)C(F)(F)F.O=c1[nH]ccc2nc(N[C@@H]3CCNC3)nc(Nc3cc(Cl)cc(Cl)c3)c12` [GSK2188764], the “%Inh” value came to 23%.

For the compound `Cl.O=C(Nc1ccc(Oc2ccc3[nH]c(NC(=O)c4ccco4)nc3c2)cc1)Nc1cc(C(F)(F)F)ccc1F` [GW683134], the “%Inh” value is recorded as 0%.

Take `c1ccc(Oc2ccc(Nc3ccnc4cc(-c5ccc(CN6CCCCC6)o5)ccc34)cc2)nc1` [GW567143]: the “%Inh” value is listed as 0%.

Regarding `NCCC(NC(=O)c1cc(Br)c(-c2ccnc3[nH]ccc23)s1)c1ccccc1.O=C(O)C(F)(F)F.O=C(O)C(F)(F)F` (stereo not drawn) [GSK1307810], the “%Inh” value was 0%.

In the case of `COc1ccc(NC(=O)c2ccoc2)cc1-c1ccc(C(=O)NCC2CC2)cc1` [GW810437], the “%Inh” value is listed as 0%.

Regarding `CCn1c(-c2nonc2N)nc2c(-c3ccccc3)ncc(OCCCN)c21.O=C(O)C(F)(F)F.O=C(O)C(F)(F)F` [GSK260205], the “%Inh” value was determined as 0%.

Take `CS(=O)(=O)c1cccc(CNc2nc(Nc3ccc4c(c3)CCC(=O)N4)ncc2C(F)(F)F)c1`: the “%Inh” value is 0%.

`O=C(Nc1c(F)cccc1F)c1cc(C(=O)c2ccccc2F)c[nH]1` [GSK1326180]: the “%Inh” value came to 0%.

As for `O=C(Nc1n[nH]c2nc(-c3cccc(O)c3)ccc12)C1CC1` [SB-711805], the “%Inh” value worked out at 25%.

On to `Cc1ccc(O)cc1Nc1ccnc2ccc(C(C)(C)C)cc12` [GW856805], for which the “%Inh” value is 24%.

`Cc1cccc(Nc2nc(NCCN)ncc2C(N)=O)c1` [GSK1292139]: the “%Inh” value was determined as 6%.

Regarding `Cn1cc(-c2ccc3c(c2)CCN3C(=O)Cc2cc(F)cc(C(F)(F)F)c2)c2c(N)ncnc21` [GSK2635225], the “%Inh” value is 0%.

Take `CC(C)c1nc(-c2ccc(F)c(NS(=O)(=O)c3c(F)cccc3F)c2)c(-c2ccnc(Nc3ccc(N4CCOCC4)nc3)n2)s1` [GSK1804250]: the “%Inh” value is given as 0%.

Regarding `CC(C)NCC(Cc1ccccc1)NC(=O)c1cc(Br)c(-c2ccnc3[nH]ccc23)s1.Cl.Cl` (stereo not drawn) [GSK1383281], the “%Inh” value is 0%.

`COc1cccc(CC(=O)N2CCc3cc(-c4cn(C)c5ncnc(N)c45)ccc32)c1` [GSK2608899]: the “%Inh” value is on record as 0%.

For the compound `N#Cc1cnc2cc(-c3cnc(CNCCN4CCOCC4)s3)ccc2c1Nc1ccc(Oc2ccccc2)cc1` [GW664114], the “%Inh” value stood at 4%.

Consider `COc1cccc2c(-c3ccncc3)c(-c3ccc(F)cc3)nn12` [GW468513], for which the “%Inh” value came to 0%.

For the compound `COc1cccc(NC(=O)NCCNc2ccnc(Nc3ccc(F)cc3)n2)c1` [GSK1379879], the “%Inh” value is recorded as 1%.

In the case of `Nc1ncc(-c2ccc3nccc(-c4ccncc4)c3c2)cc1S(=O)(=O)N1CCCCC1` [GSK1693850], the “%Inh” value came out at 13%.
